The list is not random: actives were taken first. Their share in the collection is about 3.2%.
rCAG binder = molecules binding r(CAG) RNA repeats; r(CAG) RNA repeat, TO-PRO-1 dye displacement fluorescence; inhibition, % at 3 µM; hit rate 1.3% among 370,000; AID 651821;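 active = inhibition above the plate cutoff, the mean of all test compounds on that plate plus 3 SD, cut at about 35% in these data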;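 note: 0% = DMSO alone and 100% = 100 µM mitoxantrone as full dye displacement; higher means more dye released from RNA so lower well fluorescence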
MsrA inhibitor = inhibits bovine methionine sulfoxide reductase A; purified bovine MsrA, absorbance read-out; inhibition, % at 15.5 µM; hit rate 0.75% among 360,000; AID 651718; in the data active = inhibition above about 4.5%;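 note: 0% = vehicle wells with enzyme and 100% = reference inhibitor wells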
DAGLB inh = blocks human DAGLB lipase activity; hit rate 0.059% among 340,000; inhibition, % at 5.17 µM; HEK293T DAGLB membrane lysate, EnzChek fluorogenic substrate; in the data active = inhibition above about 34%;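 note: 0% = enzyme with vehicle and 100% = wells lacking enzyme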
Target sequence (Q8NCG7 whole entry, looked up): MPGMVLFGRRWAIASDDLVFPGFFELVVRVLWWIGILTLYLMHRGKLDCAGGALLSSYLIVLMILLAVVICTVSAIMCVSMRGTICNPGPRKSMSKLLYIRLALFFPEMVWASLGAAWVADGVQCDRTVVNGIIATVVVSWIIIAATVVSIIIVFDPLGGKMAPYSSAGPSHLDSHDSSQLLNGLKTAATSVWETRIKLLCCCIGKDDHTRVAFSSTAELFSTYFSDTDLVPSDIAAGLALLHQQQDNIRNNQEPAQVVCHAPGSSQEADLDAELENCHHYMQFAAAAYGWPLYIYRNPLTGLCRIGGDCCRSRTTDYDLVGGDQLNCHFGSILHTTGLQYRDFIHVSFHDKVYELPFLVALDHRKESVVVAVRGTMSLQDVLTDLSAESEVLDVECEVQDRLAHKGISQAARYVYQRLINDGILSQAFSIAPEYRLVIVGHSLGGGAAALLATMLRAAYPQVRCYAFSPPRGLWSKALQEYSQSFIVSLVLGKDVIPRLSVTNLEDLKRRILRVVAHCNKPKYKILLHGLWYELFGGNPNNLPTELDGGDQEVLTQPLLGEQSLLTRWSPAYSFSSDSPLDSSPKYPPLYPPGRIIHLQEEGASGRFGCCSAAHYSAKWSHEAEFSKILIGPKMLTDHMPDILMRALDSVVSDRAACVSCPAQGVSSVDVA
DSG3 Ab inh = blocks pemphigus antibody binding to human desmoglein-3; P32926; DSG3-coupled beads, scFv-anti-DSG3-GFP binding, flow cytometry; active compounds read low; binding (percent of control), % at 10 µM; hit rate 0.48% among 310,000;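 active = binding more than 3 SD below its plate's average and above zero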;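 note: hits lower antibody fragment binding to DSG3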
NadD inh = NadD (S. aureus) enzyme inhibition; inhibition, % at 20 µM; purified NadD enzyme, colorimetric absorbance read-out; hit rate 0.78% among 360,000; AID 602399; in the data active = inhibition above about 26%
bovine MsrA act = bovine methionine sulfoxide reductase A activation; purified bovine MsrA, absorbance read-out; activation, % at 10.6 µM; hit rate 0.3% among 360,000; in the data active = activation above about 7.5%;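 note: 0% = vehicle and 100% = reference activator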
rCAG bind conf = r(CAG) RNA repeat binding, confirmation; TO-PRO-1 dye displacement fluorescence; inhibition, % at 3 µM; hit rate 70% among 4,300; shares compounds with rCAG binder; AID 652065;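 active = inhibition above a per-plate cutoff, the mean inhibition of sample wells plus 3 SD, cut at about 35% in these data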;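 note: loss of TO-PRO-1 fluorescence as compound displaces dye from 1x1 AA loop RNA; 0% = DMSO only wells and 100% = 100 µM mitoxantrone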
dCAG dye counter = DNA CAG dye complex inhibition counter-screen. shares compounds with rCAG binder. inhibition, % at 3 µM. d(CAG) DNA oligo TO-PRO-1 dye displacement, fluorescence. hit rate 94% among 4,300. AID 652068;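 active = inhibition above its plate's cutoff, the mean test-well inhibition plus 3 SD, cut at about 4.8% in these data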;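 note: 0% = DNA dye mix with DMSO and 100% = 100 µM mitoxantrone; hits displace the dye from DNA and so lower well fluorescence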
dCAG dye DR = counter-screen for rCAG binders: inhibitors of DNA CAG TO-PRO-1 complex; shares compounds with rCAG binder; DNA CAG/GTC duplex TO-PRO-1 dye displacement fluorescence; IC50, µM; hit rate 20% among 250; AID 686960; in the data active = IC50 below about 10 µM
Active calls of the source: *; i = inactive; ? = inconclusive; . = no result given; ! = a repeat was not active.

SMILES	rCAG binder	MsrA inhibitor	DAGLB inh	DSG3 Ab inh	NadD inh	bovine MsrA act	rCAG bind conf	dCAG dye counter	others
CCC(=O)N/N=C/c1ccc(-c2ccc([N+](=O)[O-])cc2)o1	2	2	0	102	-7	-10	.	.
CCc1ccc2[nH]c3nc(N/N=C/c4ccc(O)cc4O)nnc3c2c1	57*	0	6	95	39*	-1	35*	22*
CCC1Oc2ccccc2N(CC(=O)N2CC(C)CC(C)C2)C1=O (stereo unspecified)	-1	0	-1	114	2	-1	.	.
Cc1ccc(S(=O)(=O)N2[C@@H](c3ccc(F)cc3)C(C(=O)O)=CC[C@H]2c2cccs2)cc1	43*	1	4	102	2	-2	37*	9.9*
CCCc1c(-c2ccc(Cl)cc2)ncn1Cc1cccc(-c2ccccc2)c1	6	-1	.	.	.	.	.	.
Cc1cc(NS(=O)(=O)c2ccc(NC(=O)C(C)Oc3ccc(C(C)C)cc3)cc2)no1 (stereo unspecified)	47*	0	3	90	6	-2	49*	16*
CCc1cc2ccccc2nc1SCC(=O)Nc1cc(OC)c(OC)cc1C(=O)O	53*	-1	3	92	11	-4	45*	13*
O=C(Nc1cccc(C(=O)Nc2ccccc2C(=O)O)c1)c1cccc(Cl)c1	60*	-1	10	112	-1	-3	55*	18*
NC(=O)c1sc2nc3c(c(-c4ccco4)c2c1N)CCC3	43*	1	0	110	8	0	4	4
Cc1ccc(Nc2nc(-c3ccccc3)cs2)nc1	47*	-1	-3	108	4	-2	4	1
COc1ccc(/C=C2/C(=O)C(C)(C(C)C)CCC2C)cc1 (stereo unspecified)	-3	-1	-8	77	4	-3	.	.
O=C(COC(=O)c1c2c(nc3ccccc13)/C(=C/c1cccc([N+](=O)[O-])c1)CCC2)NC1CCS(=O)(=O)C1 (stereo unspecified)	9	5	-1	100	-1	-10	.	.
C(=NNc1nnn(Cc2ccccc2)n1)c1ccccc1	4	1	4	99	-3	-3	.	.
CC(C)c1ccc(C2c3[nH]c4ccccc4c3C[C@H]3C(=O)N(c4ccccc4C(=O)N4CCC(C(=O)O)CC4)C(=O)N23)cc1 (stereo partly specified)	42*	0	3	.	21	1	61*	21*
O=c1[nH]c2cc([N+](=O)[O-])cc(Cl)c2c2ccccc12	5	1	7	100	11	2	.	.
Cc1oc(C(C)(C)C)cc1C(=O)Nc1cccc(/C=C\C(=O)O)c1	18	1	2	.	5	-2	.	.
O=Cc1ccc(N2N=C(c3ccccc3)CC2c2ccccc2)cc1 (stereo unspecified)	8	2	-2	?	1	-4	.	.
O=C1NC(c2ccc(-c3ccccc3[N+](=O)[O-])o2)C(C(=O)c2ccccc2)C(O)(C(F)(F)F)N1 (stereo unspecified)	53*	0	0	86	-5	-7	1	0
CCOC(=O)C1=CCN(S(=O)(=O)c2ccc(C)cc2)C1c1ccc(CC)cc1 (stereo unspecified)	3	0	.	.	2	-7	.	.
COCCOC(=O)c1c(C)oc2ccc(NS(=O)(=O)c3ccc(C(=O)O)cc3)cc12	15	0	3	96	3	3	.	.
CCOc1ccc(NC(=O)/C(C#N)=C/c2cn(CC(=O)O)c3ccccc23)cc1	56*	3	3	118	-6	-4	50*	15*
CC1(C(=O)NS(=O)(=O)c2cccc(F)c2)CCN1C(=O)CCc1ccc(Cl)cc1Cl (stereo unspecified)	30	0	.	.	1	-2	.	.
CC(c1ccco1)N(C(=O)c1ccccc1NS(=O)(=O)c1cc([N+](=O)[O-])ccc1Cl)c1ccccn1 (stereo unspecified)	58*	-1	6	109	6	-4	53*	21*
N#C/C(=C(/O)CCl)c1nc(-c2ccccc2)cs1	42*	0	4	103	5	-4	38*	18*
COc1ccc(-c2csc(/C(C#N)=C\c3ccc(OC)c([N+](=O)[O-])c3)n2)cc1	3	-1	-3	95	4	-5	.	.
SMILES	rCAG binder	MsrA inhibitor	DAGLB inh	DSG3 Ab inh	NadD inh	bovine MsrA act	rCAG bind conf	dCAG dye counter	others
COc1ccc(Cc2c(-c3cccc(Br)c3)nc3c(C)cc(Br)cn23)c(C)c1	13	1	.	.	12	-1	.	.
COc1ccc2c(c1)CNC2CS(=O)(=O)NCC(C)C (stereo unspecified)	7	.	.	.	.	.	.	.
S=c1[nH]nc(Cc2c[nH]c3ccccc23)o1	7	-1	1	.	3	0	.	.
C=CCOc1ccc(C(c2c(C(=O)O)[nH]c3ccccc23)c2c(C(=O)O)[nH]c3ccccc23)cc1	92*	1	19	106	27	-5	82*	51*
S=c1[nH]nc(-c2ccccn2)n1/N=C/c1c(Cl)cccc1Cl	1	0	-1	.	9	2	.	.
CC1(C(=O)NS(=O)(=O)c2ccc(Cl)cc2)CCN1C(=O)CCc1ccc(Cl)cc1Cl (stereo unspecified)	52*	0	.	.	2	-1	49*	13*
COc1ccccc1C(=O)NC1CCCCN(Cc2ccc(OC(F)(F)F)cc2)C1=O (stereo unspecified)	1	.	.	.	.	.	.	.
O=C(Nc1cc([N+](=O)[O-])ccc1N1CCOCC1)c1cccs1	-1	0	1	105	0	-3	.	.
CCOC(=O)[C@]12CCCCC/C=C\1N(CCc1ccc(Cl)cc1)C(=O)[C@H]2CC(=O)N1CCOCC1	0	.	.	.	.	.	.	.
Oc1c(C=C2N=c3ccccc3=N2)sc(=S)n1-c1ccccc1	3	0	0	89	3	-1	.	.
Cc1nn(-c2ccccc2)c(Cl)c1/C=N/NC(=O)c1ccccc1NS(=O)(=O)c1cccs1	76*	1	5	102	17	-9	80*	45*
O=S1(=O)CC(N2CC=CC2)CN1C1CCCCC1 (stereo unspecified)	2	0	.	.	1	-5	.	.
O=C(O)CSc1cc(C(=O)c2ccccc2O)cn2c(=O)c3c4c(sc3nc12)CCCC4	47*	1	8	90	18	0	85*	61*
CCO/C(C)=N/Oc1cnc2ccccc2c1	2	-3	.	.	-5	6	.	.
CCOC(=O)C1=C[C@@H](C(C)(C)C)N(S(=O)(=O)c2ccc([N+](=O)[O-])cc2)[C@H]1c1cccc(Cl)c1	4	0	.	.	.	.	.	.
Cc1ccc(C2c3[nH]c4ccccc4c3C[C@H]3C(=O)N(c4ccccc4C(=O)N4CCC[C@H]4C(=O)O)C(=O)N23)cc1 (stereo partly specified)	39*	0	0	.	13	-1	57*	18*
COc1ccc(NC(=S)N(Cc2ccc(Cl)cc2)Cc2ccc(C(=O)O)cc2)cc1Cl	59*	0	3	98	10	-3	60*	21*

Screens from PubChem BioAssay.
